# Source: PubChem
# Efa HMGR inh = inhibitors of E. faecalis class II HMGR, primary screen, biochemical, Enterococcus faecalis | actives 0.41% (n = 190,000) | inhibition, % at 10 µM | purified E. faecalis HMGR, NADPH absorbance 340 nm kinetic | HMG-CoA reductase (Enterococcus faecalis, mvaE) | AID 1066, 2008;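 active means inhibition above a set limit, the median over all tested compounds plus 3 SD, cut at about 9.5% in these data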;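 further: enzyme runs in reverse so mevalonate oxidation gives rising NADPH absorbance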
# dFosB activator = activators of delta FosB homodimer, primary screen, biochemical, fluorescence polarization, TAMRA-CDK5 oligo, single point | Protein FosB (Mus musculus), P13346 | purified delta FosB; percent of positive-control signal above neutral wells | activation, % at 25 µM | actives 0.99% (n = 340,000);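 active means mean activation above about 17%, with every replicate also reaching it, limit read from the data, passing the limit was not always enough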
# Target sequence (P13346 whole entry, looked up): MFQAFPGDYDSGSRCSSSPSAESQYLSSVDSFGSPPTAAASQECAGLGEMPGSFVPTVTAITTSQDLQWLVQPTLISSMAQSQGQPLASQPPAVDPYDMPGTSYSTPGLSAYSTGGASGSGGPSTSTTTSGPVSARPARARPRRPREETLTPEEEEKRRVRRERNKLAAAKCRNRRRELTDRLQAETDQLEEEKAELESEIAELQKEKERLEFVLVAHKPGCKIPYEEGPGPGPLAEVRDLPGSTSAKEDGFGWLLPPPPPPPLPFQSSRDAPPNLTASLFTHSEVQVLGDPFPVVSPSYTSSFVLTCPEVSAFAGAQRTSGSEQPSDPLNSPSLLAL
# p47phox inh = p47phox/p22phox peptide binding inhibitors, primary screen, biochemical, uHTS, NADPH oxidase regulatory subunit. actives 0.53% (n = 220,000). Neutrophil cytosol factor 1 (Homo sapiens), P14598. fluorescence polarization, 2 h. inhibition, % at 24.7 µM;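 active means inhibition above about 30%, limit read from the data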
# 14-3-3 Bad inh = inhibitors of 14-3-3 zeta/Bad binding, primary screen, biochemical, TR-FRET, bovine 14-3-3 zeta; TR-FRET 14-3-3zeta/Dy647-pBad peptide displacement, 1 h; inhibition, % at 21.7 µM; actives 0.71% (n = 220,000); AID 781, 2007;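 active means inhibition above about 70%, limit read from the data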
# Target sequence (P63103 whole entry, looked up): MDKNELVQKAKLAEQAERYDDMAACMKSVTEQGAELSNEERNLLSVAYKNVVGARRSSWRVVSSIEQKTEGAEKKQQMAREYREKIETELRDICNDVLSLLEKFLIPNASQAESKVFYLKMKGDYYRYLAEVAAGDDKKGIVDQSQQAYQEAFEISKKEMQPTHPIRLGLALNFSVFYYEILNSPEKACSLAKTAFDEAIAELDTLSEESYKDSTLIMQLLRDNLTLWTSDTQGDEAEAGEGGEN
# Hits are given with their value; – = inactive; · = not tested or not shown; [ ] = remark or other dose. Only some compounds are listed: those with a hit (about 1.9% of all), similar ones and a draw of the others.
SMILES,Efa HMGR inh,dFosB activator,p47phox inh,14-3-3 Bad inh
CCCCN(C)CC(O)Cn1cc(/C=C/C(=O)c2ccc(C)cc2)c2ccccc21 (stereo not drawn),·,26,·,·
COc1ccccc1CN1CC(C(=O)NCc2cc(C)on2)CCC1=O (stereo not drawn),·,–,·,·
O=C(CNC(=O)C1(c2ccccc2)CC1)Nc1ccc(F)c(F)c1,·,–,·,·
Cc1ccc(OCCCCN2CCC(C)CC2)c(Br)c1,–,–,–,–
Cc1ccc(C(O)c2nc3ccccc3n2C(C)C)cc1 (stereo not drawn),–,–,70.8,–
COc1cccc(C(=O)N2CCN(Cc3cc(Br)ccc3OC)CC2)c1,–,–,–,71.8
Cc1ccc(C(=O)CC2(O)C(=O)N(C)c3ccccc32)s1 (stereo not drawn),14.3,–,–,–
Cc1c(Cl)cnc(NC(=O)COC(=O)c2ccc3ncsc3c2)c1Cl,–,–,–,70
O=[N+]([O-])c1ccc2c(c1)Cc1cc(F)ccc1-2,·,–,·,·
Cc1ccc(-c2csc(N3CCN(c4ccc5nc(-c6ccncc6)n(CCN6CCCCC6)c5c4)CC3)n2)cc1,·,–,·,·
COc1cc2sc3cc(NCC[C@@H]4CCCN4C)ccc3c(=O)c2cc1OC,·,30,·,·
CN1CCN(CC(=O)Nc2ccc(OCc3ccccc3)cc2)CC1,–,·,–,87
COc1ccccc1-n1nc(C(=O)NCc2ccco2)c2ccccc2c1=O,–,–,–,–
Cc1cc(C)cc(Oc2ccccc2CO)c1,–,·,33.0,–
COc1ccc(CC2(CO)CCN(Cc3c(C)nn(C(C)C)c3C)CC2)cc1,–,–,–,–
CC1CCCC(NC(=O)COC(=O)COc2ccccc2Cl)C1C (stereo not drawn),11,–,–,–
CC[C@@H](C)[C@@H]1CN([C@@H](C)CN2CCC[C@H]2CN2C(N)=NC[C@@H]2Cc2ccccc2)C(=N)N1CCCC1CCCC1,·,–,·,·
CCN(CC)CCn1c2ccccc2c2nc(C)sc21,–,–,–,82.0
O=C(COC(=O)Cc1ccc(Cl)cc1)NCc1ccc2c(c1)OCO2,·,–,·,·
Cc1sc(-n2c(C)cc(/C=C3\SC(=S)NC3=O)c2C)c(C#N)c1C,11,–,–,–
C=CCn1c(=N)n(CC(=O)c2cccc([N+](=O)[O-])c2)c2ccccc21,–,–,–,–
CCC(=O)NC(c1ccc(OC)c(OC)c1)c1cc(Cl)c2cccnc2c1O (stereo not drawn),–,–,40.2,–
CCOC(=O)N1CCN(S(=O)(=O)c2cccc3nsnc23)CC1,–,–,–,–
Cc1c(C(=O)Nc2ccc(OC(F)(F)F)cc2)sc2nc3n(c(=O)c12)CCC3,–,–,–,–
CC(=O)Nc1ccc(NC(=O)C(C)Sc2nc3nc(C)cc(C)n3n2)cc1 (stereo not drawn),·,–,·,·
SMILES,Efa HMGR inh,dFosB activator,p47phox inh,14-3-3 Bad inh
CSc1nc2ccccc2n1CC(=O)Nc1ccc(C)c(C)c1,–,–,–,–
Cc1ccc(-c2nc(NCCCO)c3ccccc3n2)cc1,·,–,·,·
Cc1ccc(/C=C(\C#N)C(=O)Nc2c(C)cccc2C)s1,–,–,–,–
CCn1c(=S)sc2c(=O)n(CC(=O)Nc3ccccc3)c(C)nc21,·,–,·,·
CN1CCN(c2ccc(NC(=O)c3ccc(-c4ccc(Br)cc4)o3)cc2)CC1,–,41,–,–
CCc1ccc(NC(=O)C2CCN(c3ncnc4c3nc3n4CCCCC3)CC2)cc1,·,–,·,·
C#CCn1c(=NC(=O)c2cc(Cl)sc2Cl)sc2cc(S(N)(=O)=O)ccc21,–,–,–,76.4
C[N+]1(CC(=O)Nc2ccccc2Cl)CCN(C(=O)c2cccs2)CC1,–,–,94,–
COc1ccc(NC(=O)c2c(C)nn(Cc3ccccc3)c2C)cc1S(=O)(=O)N(C)C,·,–,·,·
Cc1ccc(NC(=O)CSc2nnc(-c3ccc(S(=O)(=O)N4CCCC4)cc3)o2)cc1C,–,70,–,–
O=C(c1cc(-c2ccncc2)nc2ccc(Br)cc12)N1CCN(Cc2ccc3c(c2)OCO3)CC1,–,–,–,–
COc1cc(CNCc2ccccn2)ccc1OCc1ccc(Cl)cc1,–,–,–,–
CC1CCN(c2c(NCC3CCC(C(=O)NC4CCCCCC4)CC3)c(=O)c2=O)CC1 (stereo not drawn),·,–,–,86.2
CCOC(=O)CSc1ccc2nnc(CCNS(=O)(=O)c3ccccc3)n2n1,–,–,·,83.4
O=C(CCn1c(=O)oc2ccccc21)N(Cc1ccccc1)c1ccccn1,–,–,–,–
Cc1cccc2[nH]c(SCC(=O)N3CCOCC3)nc12,11,–,–,–
COc1cc(NC(=O)COc2ccccc2[N+](=O)[O-])ccc1NC(=O)c1cccs1,–,–,51.9,73.8
O=C(Nc1ccc(N2CCCC2)cc1)c1ccc(Br)o1,–,40,–,–
Cc1ccccc1-n1nnnc1SCC(=O)Nc1ccc(N2CCN(C)CC2)cc1,·,–,·,·
[N-]=[N+]=CC(=O)CC(c1ccccc1)N1C(=O)c2ccccc2C1=O (stereo not drawn),–,–,51.0,–
CC(=O)c1ccc(Nc2nc3ccccc3nc2NS(=O)(=O)c2cccs2)cc1,·,–,·,·
NC(=O)c1c(NC(=O)CSc2nnc(-c3ccco3)n2-c2ccccc2)sc2c1CCC2,–,–,–,–
O=C(N/N=C/c1ccc(-c2cccc(C(F)(F)F)c2)o1)c1ccccc1Br,–,–,–,–
COc1ccc(-c2nc3cc(NC(=S)NC(=O)Cc4ccccc4)ccc3o2)cc1,–,–,–,–
Cc1c(NS(=O)(=O)c2ccc(Br)s2)c(=O)n(-c2ccccc2)n1C,10,–,–,–
SMILES,Efa HMGR inh,dFosB activator,p47phox inh,14-3-3 Bad inh
CCCCc1nc2ccccc2n1Cc1nnc2n1-c1ccccc1SC2,–,–,–,–
Nc1cc(S(=O)(=O)N2CCCCC2)ccc1N1CCCCC1,·,–,·,·
CCOC(=O)C(NC(=O)Cc1ccccc1)(Nc1cc(C)on1)C(F)(F)F (stereo not drawn),12,–,–,–
Cc1cc(C)cc(OCC(O)CN2CCC(CN3C(=O)c4cccc5cccc(c45)C3=O)CC2)c1 (stereo not drawn),·,52,·,·
Cc1cc(C)c2c(=O)n(CC(=O)NC3CCCC3)sc2n1,·,–,42.0,–
CCn1c(SCC(=O)Nc2nc3c(s2)CCCC3)nnc1-c1ccccc1,–,–,–,–
NC(N)=NC(=O)c1nc(Cl)c(N)nc1N,–,–,–,–
CCc1ccc(N(C(=O)c2csnn2)C(C(=O)NCc2ccccc2)c2ccco2)cc1 (stereo not drawn),–,–,–,95.1[fluorescence artefact?]
O=C1c2cccc3cc([N+](=O)[O-])cc(c23)C(=O)N1CCN1CCCC1,·,58.4,–,–
C=CCNc1nc(-c2ccc(OC)cc2OC)cs1,–,–,–,76
CC(C)N1CCc2c(sc(NC(=O)c3ccc4ccccc4c3)c2C(N)=O)C1,·,–,·,·
O=C1NN(c2cccc(Br)c2)C(=O)/C1=C/c1ccc(-c2cc([N+](=O)[O-])ccc2O)o1,·,–,–,80
COc1ccc(CN2CCNC(=O)C2CC(=O)N(C)Cc2ccncn2)c(OC)c1 (stereo not drawn),–,–,–,–
